Results on eleven molecules are retold here after PubChem BioAssay (EPA / NIEHS).

The AC50 is the concentration at which the activity in the assay is half-maximal.

Molecules are shown by their SMILES. Where “and” joins values, the source holds several entries; their conditions need not be identical. Identical values can stand only once. A structure can be active in one record and inactive in another. Calls of active or inactive are those of the source. How the source made its calls: active means hit-call score of the fitted dose curve at least 0.9, where 1 is the maximum; inactive means score below 0.9.

Read-out in experiment [1]: TIMP metallopeptidase inhibitor 2 (TIMP2), TIMP2 (gene 7077)
The experiment is described as follows: BSK_hDFCGF_TIMP2: BioMAP Diversity Plus: hDFCGF Assay for TIMP metallopeptidase inhibitor 2 (TIMP2) Biomarker Activity (AID 2284289). As to conditions: primary human foreskin fibroblasts. The essentials: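 Primary human foreskin fibroblasts in the hDFCGF system, dosed for 24 h; TIMP-2 level measured by ELISA, fitted in the positive direction against DMSO; cytotoxicity checked in parallel by sulforhodamine B total protein staining.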

Read-out in experiment [2]: Thrombomodulin, THBD (gene 7056)
The experiment is described as follows: BSK_LPS_Thrombomodulin: BioMAP Diversity Plus: LPS Assay for Thrombomodulin Biomarker Activity (AID 2284296). Particulars: primary human HUVEC with PBMC. The method, boiled down:
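Thrombomodulin on the surface of LPS-activated endothelial/PBMC co-cultures was quantified by ELISA at 24 hours post-dosing, with DMSO as baseline. Parallel SRB total-protein staining flagged overt cytotoxicity.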

Read-out in experiment [3]: Interleukin-1 alpha (IL1a), IL1A (gene 3552)
Briefly: BSK_IMphg_IL1a: BioMAP Diversity Plus: IMphg Assay for Interleukin-1 alpha (IL1a) Biomarker Activity (AID 2284290). Particulars: primary human endothelial cells with macrophages. The method, boiled down: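 IL-1α is quantified by ELISA at 24 h in the endothelial/macrophage IMphg co-culture, with gain of signal fitted relative to DMSO. Parallel SRB total-protein staining flags overt toxicity.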

Read-out in experiment [4]: E-selectin (Homo sapiens) (UniProt P16581)
Briefly: BSK_IMphg_ESelectin: BioMAP Diversity Plus: IMphg Assay for Eselectin Biomarker Activity (AID 2284291). As to conditions: primary human endothelial cells with macrophages. The method, boiled down: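 Analysed against DMSO baseline in the positive fitting direction, this endpoint is an ELISA read of E-selectin. It comes from human venular endothelial cells co-cultured with macrophages, sampled 24 h post-dose.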

Experiment [5] in a line: BSK_IMphg_SRB: Viability Assessment in the BioMAP Diversity Plus: IMphg Assay (AID 2284292).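 Further: measured one day after compound addition.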 Particulars: primary human endothelial cells with macrophages. Here is the method: BSK_IMphg is a cell-based, multiplexed-readout assay that uses venular endothelial cells and macrophages, a human vascular primary cell, with measurements taken at 24 hours after chemical dosing in a microplate: 96-well plate.BSK_IMphg_SRB is an assay component measured in the BSK_IMphg assay. It measures […] related to cell death using Sulforhodamine staining technology.Data from the assay component BSK_IMphg_SRB was analyzed at the endpoint, BSK_IMphg_SRB, in the positive analysis fitting direction relative to DMSO as the negative control and baseline of activity. Using a type of viability reporter, gain or loss-of-signal activity can be used to understand protein changes. […]
The levels of cell surface (or secreted, indicated by the prefix "s") biomarker endpoints were measured by ELISA. Overt cytotoxicity to cells in confluent adherent cultures (all systems other than the BT system) was assessed by measuring total protein levels using sulforhodamine B (SRB) staining in parallel cultures at the time of biomarker measurements, indicated as SRB endpoints. For proliferation assays for adherent cell types, individual cell types are cultured at sub-confluence and relative cell numbers quantified by SRB staining at time points optimized for each system (48 h: 3C and CASM3C systems; 72 h: BT and HDF3CGF systems; 96 h: SAg system). […] Plates were read after 6 h.

Read-out in experiment [6]: Macrophage colony-stimulating factor (MCSF), CSF1 (gene 1435)
Briefly: BSK_IMphg_MCSF: BioMAP Diversity Plus: IMphg Assay for Macrophage colony-stimulating factor (MCSF) Biomarker Activity (AID 2284293). As to conditions: primary human endothelial cells with macrophages. The essentials: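 M-CSF was measured by ELISA in human venular endothelial cell/macrophage co-cultures dosed for 24 hours. Sulforhodamine B staining of parallel cultures assessed cytotoxicity; data fitted against DMSO baseline.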

Read-out in experiment [7]: Interleukin-10 (IL10), IL10 (gene 3586)
Briefly: BSK_IMphg_IL10: BioMAP Diversity Plus: IMphg Assay for Interleukin-10 (IL10) Biomarker Activity (AID 2284294). As to conditions: primary human endothelial cells with macrophages. The method, boiled down: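 IL-10 read by ELISA after 24 h chemical exposure of primary human venular endothelial cell/macrophage cocultures, with DMSO as baseline. Parallel SRB staining (560 nm) gauged overt cytotoxicity.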

Experiment [8] can be described thus: BSK_IMphg_SRB.Mphg: Macrophage Viability Assessment in the BioMAP Diversity Plus: IMphg Assay (AID 2284295). As to conditions: primary human endothelial cells with macrophages. The method, boiled down: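 Cytotoxicity read-out: parallel cultures fixed with 10% TCA, stained with 0.1% sulforhodamine B, read at 560 nm. System combines venular endothelium and macrophages; sampled 24 h post-dosing, fitted positively relative to DMSO control.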

A short description of experiment [9]: IUF_NPC2c_oligodendrocyte_migration_120hr: Leibniz Research Institute for Environmental Medicine (IUF) 120-hour Neural Progenitor Cell Migration Assay for Oligodendrocyte Migration (NPC2c) (AID 2284297).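 Further: O4-positive oligodendrocyte migration distance divided by radial glia migration distance.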 Here is the method: IUF_NPC2-5 is a cell-based, multiplexed assay that uses hNPC, a human primary neural progenitor cells, with measurements taken at 72 or 120 hours after chemical dosing in a 96-well plate. Human neural progenitor cells (hNPC) are generated from human fetal brain cortex at gestational week (GW) 16-19. In the neural progenitor cell migration and differentiation assay (NPC2-5), hNPCs grown as spheres are plated on an extracellular matrix and migrate and differentiate out of the sphere core. The processes radial glia migration, neuronal and oligodendrocyte migration as well as neuronal differentiation, neuronal morphology and oligodendrocyte differentiation are studied using automated phase contrast imaging and automated fluorescence imaging in combination with high content image analysis. In parallel, the cell viability is assessed using an alamar blue viability assay and the cytotoxicity using a lactate dehydrogenase dependent membrane integrity assay.IUF_NPC2b_oligodendrocyte_migration_120hr is one of 12 assay components measured from the IUF_NPC2-5 assay. […] Oligodendrocyte migration is normalized to radial glia migration distance at 120 hr.Data from the IUF_NPC2c_oligodendrocyte_migration_120hr component was analyzed at the endpoint IUF_NPC2c_oligodendrocyte_migration_120hr in the positive analysis fitting direction relative to DMSO as the negative control and baseline of activity. […]

Experiment [10] is described as follows: IUF_NPC2a_radial_glia_migration_120hr: Leibniz Research Institute for Environmental Medicine (IUF) 120-hour Neural Progenitor Cell Migration Assay for Radial Glia Migration (NPC2a) (AID 2284298). The method, boiled down: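 Human fetal-cortex neural progenitor spheres (0.3 mm) plated on poly-D-lysine/laminin in N2 differentiation medium, exposed 120 h at 37C with half-medium renewal at day 3. Radial glia migration distance (um) measured from Hoechst-stained nuclei images; DMSO baseline.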

E-selectin (Homo sapiens), sequence (P16581 whole entry, looked up): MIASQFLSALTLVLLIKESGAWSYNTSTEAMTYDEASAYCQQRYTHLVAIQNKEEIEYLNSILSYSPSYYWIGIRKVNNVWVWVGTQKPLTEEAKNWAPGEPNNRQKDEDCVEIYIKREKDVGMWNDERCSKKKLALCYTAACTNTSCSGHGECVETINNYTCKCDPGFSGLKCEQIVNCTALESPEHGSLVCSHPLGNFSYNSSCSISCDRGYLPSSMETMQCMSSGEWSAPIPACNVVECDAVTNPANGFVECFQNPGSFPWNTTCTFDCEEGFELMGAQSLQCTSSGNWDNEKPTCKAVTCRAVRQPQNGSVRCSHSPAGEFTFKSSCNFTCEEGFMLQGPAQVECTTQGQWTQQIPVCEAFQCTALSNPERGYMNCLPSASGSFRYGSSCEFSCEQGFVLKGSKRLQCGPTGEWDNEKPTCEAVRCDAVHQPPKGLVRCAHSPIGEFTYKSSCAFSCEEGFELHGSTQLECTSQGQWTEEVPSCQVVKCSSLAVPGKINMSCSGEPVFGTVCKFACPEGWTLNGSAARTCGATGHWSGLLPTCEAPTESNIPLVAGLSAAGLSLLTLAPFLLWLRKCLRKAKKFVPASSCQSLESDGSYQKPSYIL

For the molecule `CCCC(C)C(=O)OCC` (configuration not stated), the result in experiment [1] and in experiment [2] was inactive.
In the case of `Oc1ccccc1Cc1ccccc1O`, the outcome in experiment [1] and in [2] was inactive.
Turning to `C[N+](C)(C)CCCNS(=O)(=O)C(F)(F)C(F)(F)C(F)(F)C(F)(F)C(F)(F)C(F)(F)C(F)(F)C(F)(F)F`, the AC50 in experiment [1] is 8.16 µM (active); in experiment [4] it was 30 µM (active); in experiment [5], 34.3 µM (active) and 42.3 µM (active); in experiment [7] it was 41 µM (active) and 36.9 µM (active); in experiment [8] it was 46.2 µM (active) and 30 µM (active); in experiment [2] it was 21.4 µM (active). Further, the result in experiment [1], in experiment [3], in experiment [4], in experiment [6] and in experiment [2] was inactive.
With `Cc1c(C(=O)c2c[nH]n(C)c2=O)ccc(S(C)(=O)=O)c1C1=NOCC1`, the result in experiment [9] and in experiment [10] was inactive.
As to `O=C(O)C(F)(F)C(F)(F)C(F)(F)C(F)(F)C(=O)O`, the result in experiment [1], in [3], in experiment [4], in [5], in experiment [6] and in experiment [7] was inactive. For the same molecule, the result in [8] and in experiment [2] was inactive.
For the molecule `CC(C)C(=O)OCCc1ccccc1`, the outcome in experiment [1] and in experiment [2] was inactive.
`CC(CCC(=O)O)(c1ccc(O)cc1)c1ccc(O)cc1`: the result in experiment [1] and in [2] was inactive.
As to `Nc1nc(N)nc(-c2ccccc2)n1`, the result in experiment [1] and in experiment [2] was inactive.
As for `CCCCNS(=O)(=O)c1ccccc1`, the molecule was called inactive in [9] and in [10].
Turning to `CCCCCCCCCCCC(=O)N(C)CC(=O)O`, the result in [1] and in [2] was inactive.
As to `c1ccc(Nc2cccc3ccccc23)cc1`, the concentration at half-maximal activity (AC50) in experiment [1] is 33 µM (active) and 31.1 µM (active); in experiment [2], 33.7 µM (active) and 31.2 µM (active).
